Assay results: PubChem BioAssay (Tox21)
Results filed as inconclusive are left out. Activity calls are given as the source filed them. Unless noted, the call rests on the fitted dose curve; in most records, active means well fitted curve in the direction sought with a large enough effect in the repeat runs; inconclusive means weak or mixed curves; inactive means no such curve, though single readings can be large; an effect the other way counts as inactive or inconclusive.

Legend:
[1] = qHTS assay to identify small molecule antagonists of the estrogen related receptor (ERR) signaling pathway from Tox21 library - cell viability counter screen (AID 1224834); further: nearly all actives have a fitted effect of over 30% in size; further: potency means the concentration at half of the fitted maximal effect
Summary of the method: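 ERR reporter cells were plated 6 h before compound addition, then exposed to test compounds in DMSO for 17.5 h at 37 C. Viability was read as CellTiter-Fluor fluorescence after a 30-minute incubation at 37 C.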

[2] = biological target: Luciferin 4-monooxygenase (Photinus pyralis) (UniProt P08659); test: qHTS assay to identify small molecule inhibitors of firefly luciferase (AID 1224835); further: nearly all actives have a fitted effect of over 25% in size; further: potency means the concentration at half of the fitted maximal effect
Chain of Luciferin 4-monooxygenase (Photinus pyralis) (P08659 whole entry, looked up): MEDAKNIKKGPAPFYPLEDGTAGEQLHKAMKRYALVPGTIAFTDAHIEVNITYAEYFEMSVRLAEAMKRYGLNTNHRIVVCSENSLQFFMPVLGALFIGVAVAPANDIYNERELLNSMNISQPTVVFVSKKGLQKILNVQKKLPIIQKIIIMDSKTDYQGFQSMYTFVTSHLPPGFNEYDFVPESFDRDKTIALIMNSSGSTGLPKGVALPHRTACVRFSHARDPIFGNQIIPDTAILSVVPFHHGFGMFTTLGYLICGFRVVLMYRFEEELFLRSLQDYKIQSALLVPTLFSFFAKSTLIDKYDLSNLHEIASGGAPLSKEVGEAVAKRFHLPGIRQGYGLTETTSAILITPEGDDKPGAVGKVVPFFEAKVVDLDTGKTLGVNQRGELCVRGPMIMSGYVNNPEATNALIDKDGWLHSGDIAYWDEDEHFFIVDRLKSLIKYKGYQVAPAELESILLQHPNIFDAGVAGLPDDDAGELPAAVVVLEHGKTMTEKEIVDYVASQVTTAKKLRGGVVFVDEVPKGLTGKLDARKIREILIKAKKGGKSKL
Summary of the method: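 Quantitative HTS format; KM concentrations of both substrates. Purified P. pyralis FLuc activity quantified from luminescence images.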

[3] = qHTS assay to identify small molecule agonists of the constitutive androstane receptor (CAR) signaling pathway - cell viability counter screen (AID 1224836); further: nearly all actives have a fitted effect of over 45% in size; further: potency means the concentration at half of the fitted maximal effect
Summary of the method: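 Double-stable HepG2 hepatoma cells (hCAR plus CYP2B6-2.2kb) are treated for 23 h at 37 C with test compounds in 15-point concentration series. PK11195 at 0.75 uM final is co-added. Cell viability is quantified by CellTiter-Fluor.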

[4] = qHTS assay to identify small molecule antagonists of the constitutive androstane receptor (CAR) signaling pathway - cell viability counter screen (AID 1224837); further: nearly all actives have a fitted effect of over 45% in size; further: potency means the concentration at half of the fitted maximal effect
Summary of the method: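 HepG2 cells stably expressing hCAR and a CYP2B6-2.2kb reporter were plated and pre-incubated 4 hr at 37 C/5% CO2, then given compounds at 15 concentrations plus 50 nM CITCO (final). After 23 hr, viability was read by CellTiter-Fluor fluorescence.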

[5] = biological target: Nuclear receptor subfamily 1 group I member 3 (Homo sapiens) (UniProt Q14994); test: qHTS assay to identify small molecule antagonists of the constitutive androstane receptor (CAR) signaling pathway (AID 1224838); further: nearly all actives have a fitted effect of over 40% in size
Chain of Nuclear receptor subfamily 1 group I member 3 (Homo sapiens) (Q14994 whole entry, looked up): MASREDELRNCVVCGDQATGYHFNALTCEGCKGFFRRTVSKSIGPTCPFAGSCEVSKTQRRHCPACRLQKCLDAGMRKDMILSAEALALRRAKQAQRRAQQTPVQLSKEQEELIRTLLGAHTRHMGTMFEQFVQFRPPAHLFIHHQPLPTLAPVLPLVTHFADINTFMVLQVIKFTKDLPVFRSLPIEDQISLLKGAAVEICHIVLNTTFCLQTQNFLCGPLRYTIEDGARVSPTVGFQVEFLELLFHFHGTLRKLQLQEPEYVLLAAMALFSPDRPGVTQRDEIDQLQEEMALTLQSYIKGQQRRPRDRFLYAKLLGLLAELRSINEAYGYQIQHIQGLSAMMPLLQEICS
Summary of the method: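 HepG2 cells stably co-transfected with hCAR and a CYP2B6-2.2kb luciferase reporter were seeded 4 h before compound addition at 15 concentrations. Cells were stimulated with 50 nM CITCO (final) for 24 h at 37 C; luciferase luminescence was then read.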

[6] = biological target: Nuclear receptor subfamily 1 group I member 3 (Homo sapiens) (UniProt Q14994); test: qHTS assay to identify small molecule agonists of the constitutive androstane receptor (CAR) signaling pathway (AID 1224839); further: nearly all actives have a fitted effect of over 15% in size; further: potency means the concentration at half of the fitted maximal effect
Summary of the method: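 Readout: firefly luciferase luminescence via ONE-Glo. System: HepG2 double-stable for hCAR and CYP2B6-2.2kb. Conditions: 15-point compound titration, PK11195 at 0.75 uM final, 24 h incubation.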

[7] = qHTS assay to identify small molecule antagonists of the estrogen related receptor signaling pathway with the pleiotropic PPARgamma coactivator (PGC) from Tox21 10K library - cell viability counter screen (AID 1224840; active means well fitted cell-killing curve with a large enough effect in the repeat runs, not every such curve was filed as active; further: nearly all actives have a fitted effect of over 40% in size; further: potency means the concentration at half of the fitted maximal effect)
Summary of the method: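 PGC/ERR cells were seeded at 2,000 cells/well and left 6 hours at 37 C/5% CO2 before pin-tool addition of compounds in DMSO. After 17.5 hours at 37 C, CellTiter-Fluor was added and fluorescence read 30 minutes later.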

[8] = qHTS assay to identify small molecule antagonists of the estrogen related receptor signaling pathway with the pleiotropic PPARgamma coactivator (PGC) from Tox21 10K library (AID 1224841; call rule not given here; further: series mostly up to about 92 µM; actives are mostly falling curves and most rising ones were filed inactive; nearly all actives have a fitted effect of over 50% in size)
Summary of the method: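 PGC/ERR reporter cells were seeded at 2,000 cells/well and held 6 hours at 37 C/5% CO2 before pin-tool addition of compounds in DMSO. After 18 hours at 37 C, One-Glo was added and luminescence read after 30 minutes at room temperature.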

[9] = qHTS assay to identify small molecule agonists of the estrogen related receptor signaling pathway with the pleiotropic PPARgamma coactivator (PGC) from Tox21 10K library (AID 1224842); further: nearly all actives have a fitted effect of over 15% in size
Summary of the method: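 PGC/ERR reporter cells (NTP line) were seeded 2,000 per well, rested 6 h at 37 C/5% CO2, then pin-dosed with compounds in DMSO for 18 h at 37 C; luciferase read by One-Glo luminescence after 30 min at room temperature.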

Measured: Potency

C[N+]1(C)CCC(=C(c2ccccc2)c2ccccc2)CC1
inactive: all assays above

CCOCCn1c(C2CCN(CCc3ccc(C(C)(C)C(=O)O)cc3)CC2)nc2ccccc21
inactive: [1] | [2] | [3] | [4] | [7]

C=C(C)C(=O)OCCOC(=O)CC(C)=O
inactive: [1] | [2] | [3] | [4] | [7]

CCCCC/C(=C\c1ccccc1)CO
inactive: [1] | [2] | [3] | [4] | [7]

CCC1(C)CC(=O)NC1=O (configuration not stated)
inactive: [1] | [2] | [3] | [4] | [7]

O=C(CCCCCCCCC#CI)Oc1ccccc1
not listed: [5] | [8] | [9]
inactive: all other assays above

CCn1nc(C)c2c1C(=O)NCC(c1ccc(O)cc1)=N2
not listed: [5] | [8] | [9]
inactive: all other assays above

O=C(Nc1ccc([N+](=O)[O-])cc1)Nc1ccc([N+](=O)[O-])cc1
inactive: [1] | [2] | [3] | [4] | [7]

CO[Si](C)(OC)OC
inactive: [1] | [2] | [3] | [4] | [7]

CCCOc1ccc(S(=O)(=O)N2CCN(CC)CC2)cc1-c1nc2c(CC)n(Cc3ccccn3)nc2c(=O)[nH]1
not listed: [5] | [9]
inactive: all other assays above

CC(C)=CC=O
inactive: [1] | [2] | [3] | [4] | [7]

CCCCCCCCCCCC[N+](C)(C)CCCS(=O)(=O)[O-]
not listed: [5] | [8] | [9]
inactive: all other assays above

CC(=O)OCC(=O)[C@@]12OC(C)(C)O[C@@H]1C[C@H]1[C@@H]3C[C@H](F)C4=CC(=O)C=C[C@]4(C)[C@@]3(F)[C@@H](O)C[C@@]12C
inactive: [1] | [2] | [3] | [4] | [7]

CC(=O)CC(c1ccc([N+](=O)[O-])cc1)c1c(O)c2ccccc2oc1=O (configuration not stated)
not listed: [5] | [9]
inactive: all other assays above

CCCCC(CC)C(=O)OCCOCCOCCOCCOC(=O)C(CC)CCCC (configuration not stated)
not listed: [5] | [8]
inactive: all other assays above

O=S1OCCO1
not listed: [5] | [6] | [9]
inactive: all other assays above

CCC(C(=O)OCCOCCN(CC)CC)c1ccccc1 (configuration not stated)
inactive: [1] | [2] | [3] | [4] | [7]

Cn1c(=O)c2c(ncn2CC(=O)O)n(C)c1=O
inactive: [1] | [2] | [3] | [4] | [7]

CCCCCCOC(=O)CCCCCCCC(=O)OCCCCCC
not listed: [5] | [8] | [9]
inactive: all other assays above

C[Si](NC1CCCCC1)(NC1CCCCC1)NC1CCCCC1
inactive: [1] | [2] | [3] | [4] | [7]

COc1ccccc1N=Nc1c(S(=O)(=O)O)cc2cc(S(=O)(=O)O)cc(NC(C)=O)c2c1O
active: [1] 25.7 µM | [2] 29.8 µM | [3] 25.7 µM | [4] 25.7 µM | [7] 25.7 µM
inactive: [6]

O=C(O)c1cccc(O)c1
not listed: [5] | [8] | [9]
inactive: all other assays above

CC(=N\O)/C(C)=N/O
not listed: [5] | [8] | [9]
inactive: all other assays above

CCn1cc(C(=O)O)c(=O)c2cc(F)c(N3CCNCC3)nc21
inactive: [1] | [2] | [3] | [4] | [7]

C[C@]12CCC(=O)C=C1C=C[C@@H]1[C@@H]2CC[C@@]2(C)[C@H]1CC[C@@]21CCC(=O)O1
not listed: [5]
inactive: all other assays above

CC#N
inactive: [1] | [2] | [3] | [4] | [7]

CNC(=S)NC
not listed: [5] | [8] | [9]
inactive: all other assays above

O=[N+]([O-])c1cccc(S(=O)(=O)NCCNS(=O)(=O)c2cccc([N+](=O)[O-])c2)c1
not listed: [5] | [9]
inactive: all other assays above

CN1Cc2cc(C(=O)N3CCC(C4CCNCC4)CC3)ccc2N[C@@H](CC(=O)O)C1=O
not listed: [5]
inactive: all other assays above

CCOC(=O)OCC
inactive: [1] | [2] | [3] | [4] | [7]

CC(C)c1nnc2ccc(-c3ocnc3-c3cc(F)ccc3F)cn12
active: [6] 48.6 µM
not listed: [5] | [8]
inactive: all other assays above

CC(=O)[C@H]1CC[C@H]2[C@@H]3C[C@H](C)C4=CC(=O)CC[C@]4(C)[C@H]3[C@@H](O)C[C@]12C
not listed: [6]
inactive: all other assays above
